This is part of a sample that, as a whole, favours compounds with a hit. Of some 79,000 tested, about 15% had one in any assay. Calls of active or inactive are those of the source. Cut-off read from the data, not from the text of the source: active = growth inhibition above about 70%; inactive = the rest.
Tests used:
[1] = NCI Yeast Anticancer Drug Screen. Data for the mec2-1 strain (AID 157); details: S. cerevisiae mec2-1 strain, active compounds read high
How it was run: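 Test agents were screened against the mec2-1 yeast strain, with defined DNA repair or cell cycle alteration. Growth was scored as inhibition against vehicle-only controls.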

[2] = NCI Yeast Anticancer Drug Screen. Data for the rad14 strain (AID 159);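 note: 0% = growth of vehicle-treated control cultures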; details: S. cerevisiae rad14 strain growth inhibition, active compounds read high
How it was run: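 Readout: yeast growth inhibition, referenced to vehicle-only cultures. Strain bears a defined alteration in DNA damage repair.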

[3] = NCI Yeast Anticancer Drug Screen. Data for the sgs1 mgt1 strain (AID 161);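 note: 0% = growth of cultures given vehicle only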; details: S. cerevisiae sgs1 mgt1 strain, active compounds read high
How it was run: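 Test agents were incubated with a DNA-repair-mutant yeast strain. Growth was then read and compared against vehicle-treated controls.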

[4] = NCI Yeast Anticancer Drug Screen. Data for the CLN2oe strain (AID 163);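 note: 0% = growth of vehicle-only control cultures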; details: S. cerevisiae CLN2oe strain, active compounds read high
How it was run: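 Here, growth inhibition in a cell-cycle-altered yeast strain after compound exposure was quantified against vehicle control growth.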

[5] = NCI Yeast Anticancer Drug Screen. Data for the cln2 rad14 strain (AID 165);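 note: 0% = growth equal to vehicle treated cultures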; details: S. cerevisiae cln2 rad14 strain, active compounds read high
How it was run: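 Growth of compound-exposed yeast (cln2 rad14 genotype) measured and expressed as inhibition relative to vehicle.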

[6] = NCI Yeast Anticancer Drug Screen. Data for the bub3 strain (AID 167); details: S. cerevisiae bub3 mutant strain, active compounds read high
How it was run: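 Part of a panel of yeast mutants defective in DNA damage repair or cell cycle regulation. Each strain is grown with compound, and inhibition is calculated relative to solvent-treated cultures.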

[7] = NCI Yeast Anticancer Drug Screen. Data for the wt2 strain (AID 169);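 note: 0% = growth of vehicle-treated yeast cultures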; details: S. cerevisiae wt2 strain growth inhibition, active compounds read high
How it was run: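 Genetically defined yeast strains from a DNA-repair/cell-cycle panel were used. Compound-exposed yeast growth was measured, and the inhibition was calculated relative to vehicle treatment.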

[8] = NCI Yeast Anticancer Drug Screen. Data for the sgs1 strain (AID 173);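 note: 0% = growth of vehicle-only control cultures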; details: S. cerevisiae sgs1 mutant, active compounds read high
How it was run: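 Relative growth inhibition, referenced to vehicle, was determined in a yeast strain with a defined alteration affecting DNA damage repair or cell cycle control after compound exposure.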

[9] = NCI Yeast Anticancer Drug Screen. Data for the mlh1 rad18 strain (AID 175); details: S. cerevisiae mlh1 rad18 strain growth inhibition, active compounds read high
How it was run: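 In this whole-cell yeast screen, a strain with altered DNA damage repair is challenged with compound, and its growth is measured against matched vehicle-treated controls.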

[10] = NCI Yeast Anticancer Drug Screen. Data for the rad18 strain (AID 177); details: S. cerevisiae rad18 mutant growth inhibition, active compounds read high
How it was run: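 Screen uses a yeast strain with a defined lesion in DNA damage repair; compound effect is read as loss of growth compared to untreated vehicle cultures.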

[11] = NCI Yeast Anticancer Drug Screen. Data for the rad52 strain (AID 147);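 note: 0% = growth of vehicle-treated control cultures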; details: S. cerevisiae rad52 mutant growth inhibition, active compounds read high
How it was run: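 Measured: yeast growth inhibition. System: strain with a defined DNA damage repair alteration. Reference: vehicle-treated control cultures.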

[12] = NCI Yeast Anticancer Drug Screen. Data for the wt1 strain (AID 149);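 note: 0% = growth of vehicle-treated wt1 cultures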; details: S. cerevisiae wt1 strain (SPY 50644) growth inhibition, active compounds read high
How it was run: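 The wt1 strain was treated with compounds, and growth was compared with vehicle-treated cultures to give inhibition.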

[13] = NCI Yeast Anticancer Drug Screen. Data for the rad50EPP+ strain (AID 151);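 note: 0% = growth of vehicle-treated control cultures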; details: S. cerevisiae rad50 mutant strain, active compounds read high
How it was run: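 One strain with a rad50 alteration (rad50EPP+) was compound-treated, its growth then compared to that of vehicle controls.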

[14] = NCI Yeast Anticancer Drug Screen. Data for the mgt1 strain (AID 153); details: S. cerevisiae mgt1 mutant growth inhibition, active compounds read high
How it was run: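 After exposure of the mgt1 yeast mutant to compound, growth was measured and reported as inhibition compared with vehicle controls.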

[15] = NCI Yeast Anticancer Drug Screen. Data for the rad50 strain (AID 155);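 note: 0% = growth of vehicle-only cultures of the same strain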; details: S. cerevisiae rad50 strain growth inhibition, active compounds read high
How it was run: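 Cells are treated with compound, grown, and their growth is then scored against vehicle-only cultures of the same repair-deficient yeast strain.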

[16] = NCI Yeast Anticancer Drug Screen. Data for the mlh1 strain (AID 171);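 note: 0% = growth of vehicle-treated control cultures of the same strain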; details: S. cerevisiae mlh1 strain growth inhibition, active compounds read high
How it was run: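 Here the genetically defined yeast mutant is grown with each compound, and the extent to which its growth falls below that of vehicle-exposed cells is reported.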

[17] = at 5.0 µM (retest, dose inferred, filed as 0.5)
[18] = at 50.0 µM (retest, dose inferred, filed as 5.0)

Measured: growth inhibition

CN(C)CCNc1ccc2ncnc3c2c1C(=O)c1ccccc1-3
inactive: [1]; [17] 15% | [1]; at 11.0 µM 32% | [1]; at 33.0 µM 45% | [1]; [18] 48% | [1]; at 50.0 µM 68.6% | [1]; at 100.0 µM 53% | [2]; at 1.2 µM 16% | [2]; at 3.7 µM 15% | [2]; at 11.0 µM 20% | [2]; at 33.0 µM 37% | [2]; at 100.0 µM 44% | [3]; [17] -21% | [3]; [18] 56% | [4]; at 1.2 µM 5% | [4]; at 3.7 µM 8% | [4]; at 11.0 µM 26% | [4]; at 33.0 µM 59% | [5]; [17] 2% | [5]; [18] 51% | [5]; at 50.0 µM 66.9% | [6]; at 1.2 µM -8% | [6]; at 3.7 µM -2% | [6]; [17] 33% | [6]; at 11.0 µM 11% | [6]; at 33.0 µM 21% | [6]; [18] 31% | [6]; at 100.0 µM 36% | [7]; at 1.2 µM 8% | [7]; at 3.7 µM 10% | [7]; at 11.0 µM 20% | [7]; at 33.0 µM 49% | [7]; at 100.0 µM 56% | [8]; at 1.2 µM 9% | [8]; at 3.7 µM 8% | [8]; at 11.0 µM 24% | [8]; at 33.0 µM 54% | [8]; at 100.0 µM 61% | [9]; [17] -13% | [9]; at 50.0 µM 65.5% | [10]; at 1.2 µM 11% | [10]; at 3.7 µM 12% | [10]; at 11.0 µM 25% | [10]; at 33.0 µM 61%
active: [3]; at 50.0 µM 77.4% | [4]; at 100.0 µM 74% | [6]; at 50.0 µM 74.2% | [9]; [18] 81% | [10]; at 100.0 µM 75%

C=C(C(=C)n1nnc(C(=O)OC)c1C(=O)OC)n1nnc(C(=O)OC)c1C(=O)OC
inactive: [11]; at 1.2 µM 0% | [11]; at 3.7 µM 2% | [11]; at 11.0 µM 3% | [11]; at 33.0 µM 0% | [11]; at 100.0 µM 0% | [12]; at 1.2 µM -1% | [12]; at 3.7 µM 0% | [12]; at 11.0 µM 1% | [12]; at 33.0 µM 0% | [12]; at 100.0 µM 1% | [13]; at 1.2 µM 0% | [13]; at 3.7 µM -1% | [13]; at 11.0 µM -1% | [13]; at 33.0 µM -2% | [13]; at 100.0 µM 0% | [14]; at 1.2 µM 0% | [14]; at 3.7 µM 5% | [14]; at 11.0 µM 0% | [14]; at 33.0 µM -1% | [14]; at 100.0 µM -3% | [15]; at 1.2 µM 0% | [15]; at 3.7 µM 1% | [15]; [17] 3% | [15]; at 11.0 µM 0% | [15]; at 33.0 µM 0% | [15]; [18] 2% | [15]; at 50.0 µM 27.1% | [15]; at 100.0 µM -2% | [1]; at 1.2 µM -5% | [1]; at 3.7 µM -5% | [1]; [17] -1% | [1]; at 11.0 µM -3% | [1]; at 33.0 µM -2% | [1]; [18] -1% | [1]; at 50.0 µM 51.9% | [1]; at 100.0 µM -5% | [2]; at 1.2 µM 1% | [2]; at 3.7 µM 3% | [2]; at 11.0 µM 3% | [2]; at 33.0 µM 3% | [2]; at 100.0 µM 1% | [3]; [17] 10% | [3]; [18] -3% | [3]; at 50.0 µM 51% | [4]; at 1.2 µM -2% | [4]; at 3.7 µM -1% | [4]; at 11.0 µM -4% | [4]; at 33.0 µM 0% | [4]; at 100.0 µM -4% | [5]; [17] -3% | [5]; [18] -2% | [5]; at 50.0 µM 53.2% | [6]; at 1.2 µM -1% | [6]; at 3.7 µM -3% | [6]; [17] 2% | [6]; at 11.0 µM -3% | [6]; at 33.0 µM -5% | [6]; [18] 2% | [6]; at 50.0 µM 66.4% | [6]; at 100.0 µM -4% | [16]; at 1.2 µM -1% | [16]; at 3.7 µM -2% | [16]; at 11.0 µM 0% | [16]; at 33.0 µM 0% | [16]; at 100.0 µM 0% | [8]; at 1.2 µM 0% | [8]; at 3.7 µM -1% | [8]; at 11.0 µM -2% | [8]; at 33.0 µM 0% | [8]; at 100.0 µM 0% | [9]; [17] -2% | [9]; [18] 48% | [9]; at 50.0 µM 59.5%

CN(C)c1ccc2c(SCC(=O)OCC(=O)[C@@]3(O)CC[C@H]4[C@@H]5CCC6=CC(=O)C=C[C@]6(C)[C@H]5C(=O)C[C@@]43C)c3ccc(N(C)C)cc3nc2c1
inactive: [11]; at 1.2 µM -7% | [11]; at 3.7 µM -8% | [11]; at 11.0 µM 46% | [12]; at 1.2 µM 16% | [12]; at 3.7 µM -16% | [12]; at 11.0 µM 64% | [13]; at 1.2 µM 1% | [13]; at 3.7 µM 6% | [13]; at 11.0 µM 6% | [13]; at 33.0 µM 63% | [14]; at 1.2 µM -27% | [14]; at 3.7 µM -37% | [14]; at 11.0 µM 69% | [15]; at 1.2 µM -31% | [15]; at 3.7 µM -13% | [15]; [17] 7% | [15]; at 50.0 µM 60.2% | [1]; at 1.2 µM -10% | [1]; at 3.7 µM -5% | [1]; [17] 13% | [1]; at 11.0 µM 55% | [2]; at 1.2 µM -12% | [2]; at 3.7 µM -22% | [2]; at 11.0 µM 66% | [3]; [17] 12% | [4]; at 1.2 µM 9% | [4]; at 3.7 µM 16% | [4]; at 11.0 µM 53% | [5]; [17] 0% | [6]; at 1.2 µM -13% | [6]; at 3.7 µM -4% | [6]; [17] 22% | [6]; at 11.0 µM 55% | [16]; at 1.2 µM -15% | [16]; at 3.7 µM -30% | [16]; at 11.0 µM 46% | [8]; at 1.2 µM 2% | [8]; at 3.7 µM -18% | [9]; [17] 50% | [10]; at 1.2 µM -9% | [10]; at 3.7 µM 6%
active: [11]; at 33.0 µM 90% | [11]; at 100.0 µM 92% | [12]; at 33.0 µM 91% | [12]; at 100.0 µM 91% | [13]; at 100.0 µM 83% | [14]; at 33.0 µM 89% | [14]; at 100.0 µM 88% | [15]; at 11.0 µM 71% | [15]; at 33.0 µM 90% | [15]; [18] 89% | [15]; at 100.0 µM 89% | [1]; at 33.0 µM 90% | [1]; [18] 86% | [1]; at 50.0 µM 72.9% | [1]; at 100.0 µM 90% | [2]; at 33.0 µM 90% | [2]; at 100.0 µM 88% | [3]; [18] 92% | [3]; at 50.0 µM 78.7% | [4]; at 33.0 µM 89% | [4]; at 100.0 µM 89% | [5]; [18] 78% | [5]; at 50.0 µM 80.7% | [6]; at 33.0 µM 87% | [6]; [18] 95% | [6]; at 50.0 µM 72.3% | [6]; at 100.0 µM 89% | [16]; at 33.0 µM 86% | [16]; at 100.0 µM 87% | [8]; at 11.0 µM 71% | [8]; at 33.0 µM 91% | [8]; at 100.0 µM 90% | [9]; [18] 86% | [9]; at 50.0 µM 84.5% | [10]; at 11.0 µM 74% | [10]; at 33.0 µM 90% | [10]; at 100.0 µM 87%
